# According to the supplement of paper PMC12645437, “Orthogonal IMiD-Degron Pairs Induce Selective Protein Degradation in Cells” (ACS Chemical Biology, 2025):
# Over roughly 8,300 sequences, “log2 fold change of degron read counts, EGFP-low vs EGFP+ sorted cells (limma voom), compound-induced degradation” has its median near -1.1; the highest 2% begin near 3.2. Shown is part of a subset that was picked to be rich in the highest values.
# T1: CRBN, Q96SW2
# T1 chain: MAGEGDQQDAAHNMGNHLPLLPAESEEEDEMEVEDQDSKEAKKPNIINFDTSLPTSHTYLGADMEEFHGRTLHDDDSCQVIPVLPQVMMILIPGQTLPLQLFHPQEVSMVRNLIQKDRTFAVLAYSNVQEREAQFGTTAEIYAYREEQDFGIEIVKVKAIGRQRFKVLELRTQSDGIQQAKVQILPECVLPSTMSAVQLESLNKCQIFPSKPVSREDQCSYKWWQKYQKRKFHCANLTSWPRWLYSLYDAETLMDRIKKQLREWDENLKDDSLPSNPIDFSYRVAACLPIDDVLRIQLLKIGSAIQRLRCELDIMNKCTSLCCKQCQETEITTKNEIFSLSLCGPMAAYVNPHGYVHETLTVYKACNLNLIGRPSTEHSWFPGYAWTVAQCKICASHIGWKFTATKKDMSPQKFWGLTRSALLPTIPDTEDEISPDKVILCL
# Target: T1, CRBN, Q96SW2
# Assay: log2 fold change of degron read counts, EGFP-low vs EGFP+ sorted cells (limma voom), compound-induced degradation; higher = more compound-induced degradation of the degron-EGFP fusion; degrons are variants of IKZF1/3 zinc finger 2; compound dose not given here
# Conditions: Jurkat, 18 h
# Protocol: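 Pooled library of 8380 IKZF3 ZF2 degron mutants (positions 146-167 varied within the IKZF3 130-189 degron; only the varied core is printed, flanks not printed) fused to EGFP with IRES-mCherry, lentivirally expressed in Jurkat cells. mCherry+ cells were treated with one IMiD compound for 18 h (dose not stated) and FACS-sorted into EGFP-low and EGFP+ populations. Degron sequences were counted by NGS, and log2FC (EGFP-low vs EGFP+) was estimated by limma voom over 3 biological replicates.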
# [1] = compound: compound 19 (5-tert-butyl-thalidomide)
# [2] = compound: compound 22 (5-morpholino-thalidomide)
# [3] = compound: compound 33 (diphenyl IMiD analogue)
# 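Further: pooled lentiviral library of zinc finger degron-EGFP fusions in mCherry-positive Jurkat cells, FACS-sorted after compound exposure, with degron abundance counted by next-generation sequencing.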
Sequence,log2 fold change of degron read counts [1],log2 fold change of degron read counts [2],log2 fold change of degron read counts [3],log2 fold change of degron read counts (compound: thalidomide)
"FVCNQCGARFTQKGNLLRHIKL [46F_47V_49N_50Q_52G_53A_54R_55F_67L_, Q9UKT9]",-2.15,-2.17,-1.37,-0.598
"FRCNQCGHEFTQKGNLLRHIKL [46F_47R_49N_50Q_52G_53H_54E_55F_67L_, Q9UKT9]",-3.26,-3.83,-3.1,-2.88
"FDCPICGHIFTQKGNLLRHIKL [46F_47D_49P_50I_52G_53H_54I_55F_67L_, Q9UKT9]",-2.28,-2.43,-1.8,-1.37
"LACPICGFWCTQKGNLLRHIKL [46L_47A_49P_50I_52G_53F_54W_55C_67L_, Q9UKT9]",2.95,2.34,2.58,2.45
"FICEQCGAIFTQKGNLLRHIKL [46F_47I_49E_50Q_52G_53A_54I_55F_67L_, Q9UKT9]",-2.04,-1.4,-0.144,-0.929
"FMCEICGRLFTQKGNLLRHIKL [46F_47M_49E_50I_52G_53R_54L_55F_67L_, Q9UKT9]",-2.26,-3.02,-1.18,-0.917
"FNCPICGHCFTQKGNLLRHIKL [46F_47N_49P_50I_52G_53H_54C_55F_67L_, Q9UKT9]",-2.1,-3.11,-1.84,-2.15
"FNCDICGAWFTQKGNLLRHIKL [46F_47N_49D_50I_52G_53A_54W_55F_67L_, Q9UKT9]",-1.24,-2.06,-2.22,-2.05
"FVCPVCGASFTQKGNLLRHIKL [46F_47V_49P_50V_52G_53A_54S_55F_67L_, Q9UKT9]",0.217,2.83,2.01,2.79
"FACPVCGASFTQKGNLLRHIKL [46F_47A_49P_50V_52G_53A_54S_55F_67L_, Q9UKT9]",3.54,2.15,1.39,1.39
"FTCPVCGASFTQKGNLLRHIKL [46F_47T_49P_50V_52G_53A_54S_55F_67L_, Q9UKT9]",1.45,2.72,2.67,2.79
"FKCPVCGASFTQKGNLLRHIKL [46F_47K_49P_50V_52G_53A_54S_55F_67L_, Q9UKT9]",1.07,-1.4,-1.51,0.152
"FECPVCGASFTQKGNLLRHIKL [46F_47E_49P_50V_52G_53A_54S_55F_67L_, Q9UKT9]",1.95,-0.732,2.2,2.9
"FSCPVCGASFTQKGNLLRHIKL [46F_47S_49P_50V_52G_53A_54S_55F_67L_, Q9UKT9]",3.33,2.24,2.42,1.71
"FQCPVCGASFTQKGNLLRHIKL [46F_47Q_49P_50V_52G_53A_54S_55F_67L_, Q9UKT9]",2.35,2.72,2.38,3.6
"FGCPVCGASFTQKGNLLRHIKL [46F_47G_49P_50V_52G_53A_54S_55F_67L_, Q9UKT9]",3.39,2.36,2.57,1.08
"FFCPVCGASFTQKGNLLRHIKL [46F_47F_49P_50V_52G_53A_54S_55F_67L_, Q9UKT9]",3.04,3.18,2.27,1.42
"FDCPVCGASFTQKGNLLRHIKL [46F_47D_49P_50V_52G_53A_54S_55F_67L_, Q9UKT9]",2.73,0.654,1.35,1.92
"FMCPVCGASFTQKGNLLRHIKL [46F_47M_49P_50V_52G_53A_54S_55F_67L_, Q9UKT9]",1.06,2.04,2.75,2.02
"FNCPVCGASFTQKGNLLRHIKL [46F_47N_49P_50V_52G_53A_54S_55F_67L_, Q9UKT9]",2.78,1.17,1.06,0.433
